# Rows were chosen to be rich in hits. Some 1.3% of all compounds tested hit in one or more screens of this group.
# TcdB GH inh: TcdB glycohydrolase inhibition. P18177. TcdB glycohydrolase enzymatic assay, plate reader. inhibition, % at 9.99 µM. 350,000 tested, 0.24% active. AID 652162; in the data active = inhibition above about 10%
# DUSP3 inh: blocks human VHR1 dual specificity phosphatase; inhibition, % at 13.3 µM; 290,000 tested, 0.52% active; recombinant VHR phosphatase, pNPP absorbance; P51452; in the data active = inhibition above about 50%
# Target sequence (P51452 whole entry, looked up): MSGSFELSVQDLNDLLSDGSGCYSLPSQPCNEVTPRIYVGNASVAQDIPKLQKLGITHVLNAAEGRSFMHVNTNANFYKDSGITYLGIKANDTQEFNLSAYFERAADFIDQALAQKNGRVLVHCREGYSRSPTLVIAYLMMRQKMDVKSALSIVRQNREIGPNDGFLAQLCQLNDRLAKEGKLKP
# 3CLpro inhibitor: SARS-CoV 3CLpro protease inhibition; P0C6X7; recombinant SARS-CoV 3CLpro, quenched FRET peptide cleavage; inhibition, % at 6 µM; 290,000 tested, 0.14% active; AID 1706; in the data active = inhibition above about 12%
# CCHF vOTU inh-1: CCHFV vOTU protease inhibition | 370,000 tested, 0.55% active | inhibition, % at 11.5 µM | Pep-AMC fluorescence | AID 651958; note: 0% = vehicle wells with enzyme and 100% = no enzyme wells
# BH1578 lux ind: induces V. cholerae light production without autoinducers. V. cholerae BH1578 lux reporter, luminescence, 6 h. activation, % at 18.7 µM. 350,000 tested, 0.16% active; in the data active = activation mostly above about 9.7%, no sharp cut-off
# SSB-PriA inh: K. pneumoniae PriA-SSBct interaction inhibition | AlphaScreen SSBct-PriA binding, biotinylated peptide | inhibition, % at 33 µM | 430,000 tested, 0.6% active | AID 1272365; in the data active = inhibition mostly above about 37%, no sharp cut-off; inactive = mostly below about 20%;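 note: plate controls were negative control peptide for no effect and reference peptide for full effect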
# CCHF vOTU inh-2: confirmation of CCHF virus vOTU protease inhibitors; shares compounds with CCHF vOTU inh-1; Recombinant CCHFV vOTU, Pep-AMC fluorescence; inhibition, % at 11.5 µM; 1,900 tested, 17% active; AID 686976
# * marks the source's active call; other numbers are inactive results; i = inactive; nt = no result shown. Cut-off read from the data, not from the text of the source, unless noted: active = inhibition above about 30%; inactive = the rest.
SMILES,TcdB GH inh,DUSP3 inh,3CLpro inhibitor,CCHF vOTU inh-1,BH1578 lux ind,SSB-PriA inh,CCHF vOTU inh-2
O=C(CN1C2CCCC1CC(NC(=O)c1ccccc1)C2)Nc1ccccc1 (stereo unspecified),1,26,0,30*,0,3,-17
COc1ccc(N2CCC(CNC(=O)Nc3cccc(OC)c3)C2)cc1 (stereo unspecified),nt,33,0,6,i,77,nt
Cn1nc(C(C)(C)C)cc1NC(=O)C1(C)CCN1C(=O)CC(c1ccccc1)c1ccccc1 (stereo unspecified),0,nt,nt,33*,-1,nt,-11
Oc1c(Br)cc(Br)cc1CNc1cccc2cccnc12,4,12,4,116*,-1,65,12
O=C(CCN1C(=O)/C(=C\c2ccco2)SC1=S)Nc1ccc(C(=O)O)c(O)c1,-1,-9,7,34*,i,-2,6
CN(C)c1ccc(C=c2c3ccccc3n3c2cc(-c2ccc(Cl)cc2)[n+]3C)cc1,3,nt,nt,47*,i,nt,10
Cc1nnc(N/N=C/c2ccccc2O)n1N,-7,6,2,97*,0,nt,-4
COc1ccccc1Oc1ccc(S(=O)(=O)N[C@@H](CC(C)C)C(=O)O)cc1,nt,nt,nt,nt,nt,-29,nt
O=Nc1c(O)ccc2cc(S(=O)(=O)O)ccc12,nt,nt,nt,nt,-1,-14,nt
COc1ccc(NC(=O)CSc2nnc(-c3ccncc3)n2C)cc1,0,12,-3,-3,0,-6,nt
CCOC(=O)N1CCN(C(=O)Cn2nc(C)n3nc(-c4ccc(OC)cc4)cc3c2=O)CC1,-3,23,0,-4,i,-9,nt
CCCSc1nc2c(cnn2-c2ccccc2)c(=O)n1N,2,1,-2,8,1,-11,nt
C=CCN1C(=O)c2ccc(C(=O)OCC(=O)Nc3ccccc3OC)cc2C1=O,0,nt,nt,32*,i,5,-23
Cc1cc(-n2nnc(C(=O)OCc3cccc(F)c3)c2C)ccc1Br,nt,nt,nt,nt,nt,-14,nt
N#Cc1nc(COc2ccc(Cl)cc2Cl)oc1N1CCN(c2ccccc2)CC1,nt,20,5,0,i,13,nt
CCOc1cccc(C=NNC(=O)c2cccnc2)c1O,nt,nt,nt,nt,nt,2,nt
COc1ccc(-n2c(=O)[nH]cc(C(=O)Nc3ccc4c(c3)OCCO4)c2=O)cc1OC,1,21,1,10,i,-9,nt
COc1ccc(-n2nnc(C(=O)OCc3ccc(Cl)cc3)c2C)cc1,nt,nt,nt,nt,nt,-7,nt
CCN(CC)S(=O)(=O)c1ccc(N/N=C/c2ccccc2OCC(=O)O)c([N+](=O)[O-])c1,1,6,4,34*,0,nt,8
CC(C)(Oc1ccc(Cl)cc1)C(=O)NCCn1ncc2c(=O)n(Cc3cccc4ccccc34)cnc21,nt,nt,nt,nt,nt,-1,nt
N#CCCN(C(=O)COC(=O)CCNS(=O)(=O)c1ccccc1)c1ccccc1,0,nt,nt,58*,i,-1,3
COc1cc(/C=N/Nc2nncn2/N=C/c2ccc(O)c(OC)c2)ccc1O,-8,32,6,100*,0,nt,-13
O=C1C(=Cc2cn(-c3ccccc3)nc2-c2ccc(OCc3ccc(Cl)cc3)cc2)SC(=S)N1CCS(=O)(=O)O,1,nt,nt,34*,0,nt,25
C[C@H](CO)N1C[C@H](C)[C@@H](CN(C)Cc2ccc(-c3ccccc3)cc2)Oc2ncc(C#C[C@@H](C)O)cc2C1=O,-6,nt,nt,33*,0,nt,-25
CCn1c(C)cc(/C=C2/NC(=O)N(CC(=O)Nc3cccc(C)c3)C2=O)c1C,nt,16,2,31*,i,12,3
SMILES,TcdB GH inh,DUSP3 inh,3CLpro inhibitor,CCHF vOTU inh-1,BH1578 lux ind,SSB-PriA inh,CCHF vOTU inh-2
Cc1ccc([C@H]2C[C@@H](O)[C@H](n3cc(-c4ccc(F)cc4)nn3)CN2C(=O)C2CCCCC2)cc1,-3,nt,nt,31*,0,nt,4
Cc1cc(=O)[nH]c(-n2nc(C)c(CCC(=O)NCc3cc(-c4ccccc4)on3)c2C)n1,nt,nt,nt,nt,nt,0,nt
Cc1ccc(S(=O)(=O)NN=C(c2ccccc2)c2cccs2)cc1,-3,nt,nt,32*,i,nt,-3
CC(NC1=CC(=O)c2cccnc2C1=O)C(O)c1ccccc1 (stereo unspecified),-2,nt,nt,101*,i,21,94*
CNc1ccc(Br)cc(C(=O)/C=C/c2ccc(OC)cc2)c1=O,nt,-11,0,36*,0,6,-5
CNc1oc(Cc2cccc3ccccc23)nc1C#N,nt,15,0,-1,i,-1,nt
CCCCCCc1nc(C(N)=O)c2[nH]c(=O)n(-c3ccc(OC)cc3OC)c2n1,1,-3,4,30*,0,-6,2
Cc1ccc(S(=O)(=O)N=C2C=C(Nc3cccc(C(=O)O)c3)C(=O)c3ccccc32)cc1,nt,nt,nt,nt,nt,41,nt
COc1cc(CCNC2=CC(=O)c3ncccc3C2=O)ccc1O,3,nt,nt,74*,6,15,78*
O=C(O)c1ccc(NC2=C(n3nnc4ccccc43)C(=O)c3ccccc3C2=O)cc1,2,25,1,87*,i,-5,89*
C/C(=C\C(=O)c1cccnc1)Nc1ccc(O)cc1,nt,30,1,95*,0,nt,-1
O=C(NCC1CCN(C(=O)C(=O)c2cc3ccccc3o2)CC1)c1cc(C(F)(F)F)cc(C(F)(F)F)c1,-1,nt,nt,37*,nt,nt,-11
CCSc1nnc(NC(=O)c2cccc(C(=O)Nc3nnc(SCC)s3)n2)s1,nt,nt,nt,nt,nt,40,nt
Fc1ccccc1N=C1NN=C(c2ccccc2)CS1,2,7,4,-1,0,14,nt
O=C(Nc1nc2cc3c(cc2s1)OCO3)c1ccccc1Br,nt,nt,nt,nt,nt,-9,nt
CCSc1nc(NC(C)C)c2cnn(CCNC(=O)c3ccc4c(c3)OCO4)c2n1,nt,nt,nt,nt,nt,-5,nt
O=C1Nc2ccc([N+](=O)[O-])cc2C1(O)N1CCCCCC1 (stereo unspecified),0,10,4,30*,0,3,-3
CCc1c(C)nc2c(C)cccc2c1SCCC#N,1,-9,-5,33*,i,-7,-11
CCN(CC)c1ccc(CNc2nc3ccccc3n2CCN2CCCCC2)cc1,-4,19,0,30*,-1,37,1
COc1ccc(CC(=O)N2CCN=C2SCc2ccc(Cl)c(Cl)c2)cc1OC,nt,nt,nt,nt,nt,-12,nt
CCc1noc(C)c1C(=O)Nc1ccc(Cl)c(S(=O)(=O)N2CCCCC2)c1,2,nt,nt,32*,1,-15,-9
CC12CCC(C(=O)O)(C/C1=N/O)C2(C)C (stereo unspecified),nt,nt,nt,nt,nt,13,nt

# Screens deposited in PubChem BioAssay by several laboratories.
